# Results taken from PubChem BioAssay AID1030 (National Center for Advancing Translational Sciences (NCATS), 2008).
# In all, about 220,000 compounds went through this assay and about 16,000 (7.3%) were called active. About 25% were inconclusive and are not listed. This is one part of a sample in which actives are shown more often than they occur. Values without a mark were called inactive. The call rests on the fitted dose curve; in most records, active means well fitted inhibition curve with a large enough effect (not every such curve was filed as active); inconclusive means small, poorly fitted or top-dose-only effect, or another doubt; inactive means no such curve, though single readings can be large or run the other way.
# Target: Aldehyde dehydrogenase 1A1 (Homo sapiens) (UniProt P00352)
# Sequence (P00352 whole entry, looked up): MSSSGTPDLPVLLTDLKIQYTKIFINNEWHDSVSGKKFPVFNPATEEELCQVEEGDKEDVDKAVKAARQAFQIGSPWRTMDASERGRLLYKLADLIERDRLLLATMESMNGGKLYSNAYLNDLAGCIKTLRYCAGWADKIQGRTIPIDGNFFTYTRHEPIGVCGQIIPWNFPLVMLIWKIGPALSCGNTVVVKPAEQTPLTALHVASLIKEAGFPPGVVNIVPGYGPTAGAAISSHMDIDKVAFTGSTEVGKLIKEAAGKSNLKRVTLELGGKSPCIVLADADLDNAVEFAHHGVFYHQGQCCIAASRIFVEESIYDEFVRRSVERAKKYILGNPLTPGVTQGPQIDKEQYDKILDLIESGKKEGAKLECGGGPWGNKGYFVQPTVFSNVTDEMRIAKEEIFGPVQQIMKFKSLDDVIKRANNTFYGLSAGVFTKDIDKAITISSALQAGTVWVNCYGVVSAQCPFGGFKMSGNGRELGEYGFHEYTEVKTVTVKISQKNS
# Assay: qHTS Assay for Inhibitors of Aldehyde Dehydrogenase 1 (ALDH1A1);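 on activity, negative = inhibition: plate controls were no enzyme wells and a reference inhibitor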
# Settings: Purified ALDH1A1, NADH fluorescence, propionaldehyde substrate; series mostly up to 75.3 µM; activity, negative = inhibition: at the top concentration
# Potency means the concentration at half of the fitted maximal effect.
SMILES,"activity, negative = inhibition",Potency
Cc1ccc(C(=O)CS(C)(=O)=O)cc1,-3.97%,–
COc1ccc(C(=O)NC(=S)NNC(=O)c2c(-c3ccccc3)noc2C)cc1,-11.2%,–
CCCC(=O)Nc1ccccc1N1CCN(C(=O)c2ccccc2)CC1,-15.2%,–
CN1CCN(C(CNS(=O)(=O)c2cccs2)c2cccnc2)CC1 (stereo not given),-6.14%,–
O=C(NCc1ccccc1)C1=C[C@@H](c2ccc(C(F)(F)F)cc2)C[C@@H](OCc2ccc(CO)cc2)O1,-6.56%,–
Cc1ccc2[nH]c(C)c(CCNC(=O)NC3CCCCC3)c2c1,5.15%,–
COc1ccc(CCNC(=O)COC(=O)/C=C/c2cccs2)cc1OC,4.49%,–
CCC(C)NC(=O)c1nn(C)c(=O)c2ccccc12 (stereo not given),5.8%,–
CCc1ccc(CN2C(=O)c3ccccc3C2C(=O)NCC2CCCO2)cc1 (stereo not given),-11.7%,–
C/C(=N\NC(=O)c1cccc(N2CCCC2=O)c1)c1ccc(N)cc1,-7.57%,–
C=C1O[C@@](CO)(n2cnc3c(N)ncnc32)[C@H](O)[C@@H]1O,-5.99%,–
C=CCn1c2ccccc2c2nnc(SC(CC)C(=O)Nc3nc(C)c(C(=O)OCC)s3)nc21 (stereo not given),-8.14%,–
Cc1c(N=Nc2ccc(N(C)C)cc2)c(=O)n(-c2ccccc2)n1C,-13.2%,–
Cc1cccc(C)c1NC(=O)N1CC=C(n2c(=O)[nH]c3ccccc32)CC1,–,6.31 µM (active)
CCNC(=O)NNC(=O)C1CC(c2cccs2)=NO1 (stereo not given),6.63%,–
CC1CC(NC(=O)/C(C#N)=C/c2ccc[nH]2)CC(C)(C)C1 (stereo not given),8.63%,–
Cc1ccc(-c2noc(CSc3nnc(-c4ccccc4)n3C)n2)cc1,-1.16%,–
O=C(NCc1ccc2c(c1)OCO2)c1sccc1Br,-7.89%,–
CCOc1ccc(NCCC(=O)c2ccc3c(c2)OCO3)cc1,–,0.631 µM (active)
COC(=O)CN1C(=O)C(O)=C(C(C)=O)C1c1ccc([N+](=O)[O-])cc1 (stereo not given),3.05%,–
O=C1C=C(c2ccccc2)CCC1,12.6%,–
CNC(=O)NC(=O)C(C)N1CCN(C/C=C/c2ccccc2)CC1 (stereo not given),-7.23%,–

SMILES,"activity, negative = inhibition",Potency
CC(=O)N1c2ccccc2N(Cc2ccc([N+](=O)[O-])cc2)C(=O)C1(C)C,10.7%,–
Cc1nn(-c2ccccc2)c2c1C(c1cccc([N+](=O)[O-])c1)N(c1ccccc1)C(=O)N2 (stereo not given),-4.59%,–
C#CCN1C(=O)C(O)(CC(=O)c2cc(OC)ccc2OC)c2ccccc21 (stereo not given),–,3.55 µM (active)
Cc1cccc(OCCC(=O)Nc2cc(S(=O)(=O)N3CCCCC3)ccc2N2CCOCC2)c1,-16.5%,–
CCCCC1=CC2=CC(=O)C(C)(OC(=O)CC)C(=O)C2=CN1CCCOC(C)C (stereo not given),-5.05% [at 13.5 µM],–
N#Cc1c(N)nc2c(c1N)CC(C(F)(F)F)O2 (stereo not given),-6%,–
CC1CCN(Cc2nc(-c3ccc(Cl)cc3)no2)CC1,0.85%,–
COC(=O)c1ccccc1NC(=O)c1ccccc1NS(C)(=O)=O,-2.49%,–
CCOc1cc(C(=S)N2CCOCC2)ccc1O,–,8.91 µM (active)
COc1cccc(CC(=O)N2CCc3nc(COc4ccccc4)c4c(c3C2)CO[C@@H](C)C4)c1,6.69% [at 13.5 µM],–
CCOC(=O)CSc1nnc(CNC(=O)c2cccs2)n1-c1ccccc1,-0.494%,–
CC(C)Cc1nc(Cl)c(C#N)c2c1CCC2,-9.07%,–
CNC(=O)CN1C(=O)c2ccccc2S1(=O)=O,4.14%,–
Cc1cccc2cc(CN(Cc3nnnn3Cc3ccccc3)C3CCCC3)c(=O)[nH]c12,–,15.8 µM (active)
CCCCS(=O)(=O)N1C2=NC(C(=O)OC)=C(C(=O)OC)[C@@H]3N(Cc4ccccc4)c4ccccc4[C@]23C[C@H]1C(=O)OC,1.36% [at 13.5 µM],–
CC(C)N(C(=O)Cn1cc(SCC(=O)N2CCCC2)c2ccccc21)C(C)C,4.74%,–
OC1CCCN(c2ncnc3c2nnn3Cc2c(F)cccc2Cl)C1 (stereo not given),–,7.94 µM (active)
CCOc1cccc(/C=N/N2C(=O)CSC2=S)c1O,–,7.08 µM (active)
CCc1cc2c(NC3CCCC3)ncnc2s1,-8.26%,–
O=C(Nc1ccc(Cl)c(Cl)c1)N1CC=C(c2ccccc2)CC1,1.33%,–
O=C(Nc1ccc(N2CCOCC2)cc1)c1ccc2c(c1)OCO2,3.33%,–
O=C(Nc1ccn(Cc2ccccc2)n1)c1n[nH]c([N+](=O)[O-])c1Cl,-1.46%,–

SMILES,"activity, negative = inhibition",Potency
COc1ccc(OCC(=O)OCC(=O)Nc2ccc(S(=O)(=O)N3CCCCC3)cc2)cc1,–,10 µM (active)
O=C(c1ccco1)N1CCN(C(=O)C2CC(c3ccc(Cl)c(Cl)c3)=NO2)CC1 (stereo not given),-9.91%,–
O=C(CSc1nnc(-c2ccncc2)n1-c1ccc(Cl)cc1)Nc1ccc(C(=O)O)cc1,6.45%,–
COCC(C)NC(=O)c1ccc(Cl)c(Cl)c1 (stereo not given),3.63%,–
O=C(Cn1nnc(-c2ccccc2)n1)NCc1ccc2c(c1)OCO2,0.62%,–
CC(C)C(=O)Nc1cccc(NC(=S)NC(=O)C(c2ccccc2)c2ccccc2)c1,–,25.1 µM (active)
COc1ccc(-c2nn3c(-c4ccccc4)nnc3s2)cc1OC,–,25.1 µM (active)
Oc1ccccc1CNCc1ccccc1O,-6.72% [at 13.5 µM],–
COc1ccc(-n2cnnc2SCC(=O)Nc2cccc([N+](=O)[O-])c2)cc1,5.76%,–
COC(=O)Nc1sc2nc(C)cc(C)c2c1-n1cccc1,2.42%,–
Cc1ccc(C)c(-n2ccnc2SCC(N)=O)c1,21.3%,–
CCC(=O)/C(=C(/O)c1ccccc1)c1nc2ccccc2[nH]1,-6.36%,–
[O-][n+]1c2c(nn1-c1ccc(Cl)c(Cl)c1)-c1nonc1CC2,12.6%,–
CCN(CC)CCCNC(=O)c1ccc2c(=O)n(Cc3ccc4c(c3)OCO4)c(=S)[nH]c2c1,-10.2%,–
CCOc1ccc(OCC)c(NC(=O)C2CCN(S(=O)(=O)c3c(C)noc3C)CC2)c1,4.05%,–
Cc1ccc(-c2c[n+](=O)c3c(n2[O-])CCC3)cc1,7.22%,–
O=c1c(-c2ccccc2)cnc2n1CCS2,4.15%,–
Cc1ccc(C(CC(=O)O)Nc2nc(N3CCCCC3)nc(N3CCCCC3)n2)cc1 (stereo not given),–,25.1 µM (active)
O=C(Nc1ccc(C(=O)O)cc1)/C(=C/c1ccc([N+](=O)[O-])cc1)NC(=O)c1ccccc1,3.09%,–
C=C(C)C(=O)c1ccc(F)cc1,0.333%,–
C[N+]1(CC(O)COc2ccccc2)CCN(C(=O)c2ccc([N+](=O)[O-])cc2)CC1 (stereo not given),9.82%,–
O=C(/C=C/c1ccc2c(c1)OCCO2)c1ccc(O)cc1,4.61%,–

SMILES,"activity, negative = inhibition",Potency
O=C(N/N=C/c1cc([N+](=O)[O-])ccc1O)/C(=C\c1cccs1)NC(=O)c1ccccc1,-3.97%,–
COc1cc(CN2CCN(Cc3ccc(C)cc3)CC2)c([N+](=O)[O-])cc1OC,–,17.8 µM (active)
COc1ccc(-c2csc(NC(=O)c3ccc(N4C(=O)CCC4=O)cc3)n2)cc1OC,5.15%,–
C=C(C)C1CC=C(C)/C(=N/NC(=O)CCCNc2cccc(C)c2)C1 (stereo not given),-6.55%,–
CCCS(=O)(=O)N1CCC(CCOc2ccccc2)(C(=O)OCC)CC1,-8.63%,–
C/C=C(\C)C(=O)NCCN1C2=NC[C@H](Cc3ccc(O)cc3)N2C[C@@H]1Cc1ccc(OC)cc1,5.48%,–
COc1ccc(NC(=O)N2CCC(Cc3ccccc3)CC2)cc1,-13.4%,–
COc1cccc(/C=N/NC(=O)c2cccc([N+](=O)[O-])c2)c1OS(=O)(=O)c1ccc(C)cc1,-5.06%,–
Cc1ccc(NC(=O)N2CCC(c3nc4c(nnn4Cc4c(F)cccc4Cl)c(=O)[nH]3)CC2)cc1,–,15.8 µM (active)
O=[n+]1c2c(n([O-])c3cc(Br)ccc31)CCC2,–,31.6 µM (active)
O=C(O)/C=C/c1ccc(S(=O)(=O)N2CCCCCC2)cc1,1.8%,–
O=C(NCCCNc1ccc([N+](=O)[O-])cc1Cl)c1ccccc1F,–,15.8 µM (active)
COc1ccc(OC)c(NC(=O)N[C@H](Cc2ccccc2)C(=O)NN)c1,0.169%,–
O=C(NCCCn1ccnc1)C(=O)c1cn(CC(=O)N2CCCCCC2)c2ccccc12,–,14.1 µM (active)
O=C(Nc1ccccc1C(=O)N1CCOCC1)c1ccc(Cl)cc1,5.03%,–
Cc1ccnc(NC(=O)c2ccoc2C)c1,7.63%,–
CN(C)NC(=O)c1csnc1-c1c(Cl)cccc1Cl,7.95%,–
CCOC(=O)c1ccc(NC(=O)CSc2ncccn2)cc1,-10.2%,–
Cc1cc(/C=C(/C#N)C(=O)Nc2ccc(Cl)cc2)c(C)n1-c1cccnc1,-1.65%,–
COc1cccc(CN2CCNC(=O)C2CC(=O)N(C)CCc2ccccn2)c1 (stereo not given),-0.0979%,–
COc1cc(SC)ccc1C(=O)Nc1nc(C)cs1,7.61%,–
CO/N=C(\N)c1ccc([N+](=O)[O-])cc1,2.88%,–

SMILES,"activity, negative = inhibition",Potency
C(=N/Nc1cc(N2CCOCC2)nc(N2CCOCC2)n1)/c1ccccc1,7.34%,–
CC(=O)NC1C(Oc2ccc(C=O)cc2)OC(COC(C)=O)C(OC(C)=O)C1OC(C)=O (stereo not given),–,3.55 µM (active)
COc1ccc(OCC(=O)N2CCOCC2)cc1,5.41%,–
COc1ccc(C(=O)Nc2c(Cl)cc(Cl)cc2C(=O)N2CCC(C)CC2)cc1,5.74%,–
CC1CCCC(C)N1/N=C/c1ccccc1OC(F)F (stereo not given),-0.166%,–
CCOc1ccc(CN2CCN(Cc3ccc(C)o3)CC2CCO)cc1 (stereo not given),-0.485%,–
CCN(CC(=O)NC(=O)NCc1ccccc1)Cc1nc2ccccc2c(=O)[nH]1,-9.25%,–
C/C(=C\C(=O)c1ccc(Br)cc1)N1CCCCC1,–,25.1 µM (active)
CCCCN(C)C(=O)c1ccc2c(c1)N(CC)C(=O)c1ccccc1S2(=O)=O,8.84%,–
O=C(CSc1ncn[nH]1)Nc1ccnc2ccccc12,–,22.4 µM (active)
CN(C)c1nc(N)nc(CSc2nnnn2-c2cccc3ccccc23)n1,–,7.94 µM (active)
Cc1cc(C(=O)CC#N)c(C)n1-c1c(C)n(C)n(-c2ccccc2)c1=O,17.2%,–
COc1ccc(/C=N/NC(=O)c2ccc(Cl)cc2)cc1COC(C)=O,7.34%,–
CC(=O)Nc1ccccc1OC(C)C(=O)N1CCC(C)CC1 (stereo not given),5.08%,–
O=C1N=C2SCCN2/C1=C\c1c(Cl)cccc1Cl,-0.867%,–
O=C1N/C(=N\N=C\c2ccco2)SC1Cc1ccc(F)cc1 (stereo not given),-15.7%,–
CC(=O)N/N=C(\C)c1ccc(Br)cc1Br,12%,–
CCOC(=O)CNC(=O)CSc1nnc(-c2cccc(OC)c2)n1CC,-1.64%,–
Nc1ncc(-c2cc3ccccc3oc2=O)s1,–,11.2 µM (active)
COc1ccc(N2C(=O)CC(N3CCC(C(N)=O)CC3)C2=O)cc1 (stereo not given),–,7.94 µM (active)
C[C@@H]1CC[C@]2(O[C@@H](CCO)C[C@H](O)[C@H]2O)O1,-4.09%,–
O=C(Nc1ccc2c(c1)C(=O)OC2)Nc1cccc2ccccc12,4.39%,–
